According to PubChem BioAssay (NCATS):
Records with an inconclusive call do not appear. Calls of active or inactive are those of the source. The call rests on the fitted dose curve; in most records, active means well fitted curve in the direction sought with a large enough effect; inconclusive means small, poorly fitted or top-dose-only effect, or another doubt; inactive means no such curve, though single readings can be large; an effect the other way counts as inactive or inconclusive.

Tests used:
[1] = target: Glutathione peroxidase 1 (Homo sapiens) (UniProt P07203); assay: Primary qHTS Assay for Inhibitors of Recombinant Selenoprotein Glutathione Peroxidase 1 (GPX1) (AID 1845191); further: nearly all actives have a fitted effect of over 65% in size; on activity, negative = inhibition: on the % scale 0 is the no-effect control and ±100 the full control effect
Summary of the method: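 10 nM GPX1 + cpd, 30 min RT; start w/ 1 mM GSH, 0.5 mM cumene hydroperoxide, 0.5 mM NADPH, 100 nM GR, 0.01% BSA; buffer 50 mM Tris-HCl pH 7.5, 2 mM EDTA, 150 mM NaCl; Fl 340/450, 0 & 15 min.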

[2] = target: Phospholipid hydroperoxide glutathione peroxidase GPX4 (Homo sapiens) (UniProt P36969); assay: Primary qHTS Assay for Inhibitors of Recombinant Selenoprotein Glutathione Peroxidase 4 (GPX4) (AID 1845192); further: nearly all actives have a fitted effect of over 65% in size; on activity change, negative = inhibition: series mostly up to about 50 µM; on the % scale 0 is the no-effect control and ±100 the full control effect
Summary of the method: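 NADPH consumption, followed by fluorescence at 340/450 nm between 0 and 15 min, reports GPX4 activity via coupled glutathione reductase (100 nM). Enzyme 200 nM was pre-exposed to compound 30 min; 0.5 mM cumene hydroperoxide and 1 mM GSH served as substrates.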

[3] = target: Luciferin 4-monooxygenase (Photinus pyralis) (UniProt P08659); assay: Primary firefly luciferase (FLuc) qHTS assay for identification of artifact compounds. (AID 1845220); further: nearly all actives have a fitted effect of over 60% in size;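 on activity change, negative = inhibition: series mostly up to about 54 µM; plate controls were DMSO vehicle for no effect and no enzyme for full effect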
Summary of the method: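 FLuc 10 nM; luciferin 10 uM; ATP 10 uM; Tris-acetate pH 7.6, Mg-acetate 10 mM; 15 min RT preincubation; 5 min reaction; luminescence.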

[4] = Primary fluorescence-based thiol-reactive (MSTI) qHTS assay for identification of artifact compounds. (AID 1845221);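 further: series mostly up to about 54 µM; thiol-reactive compounds lower the probe fluorescence signal; nearly all actives have a fitted effect of over 65% in size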
Summary of the method: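 In PBS pH 7.4 with 2% DMSO, each compound met 4 uM MSTI for one hour at ambient temperature, shielded from light, before fluorescence detection.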

[5] = test system: Nanoluciferase (engineered Oplophorus gracilirostris luciferase); assay: Primary Nanoluciferase (NLuc) qHTS assay for identification of artifact compounds. (AID 1845222);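 further: NLuc secreted into diluted conditioned medium of S16 cells; series mostly up to about 54 µM; 0% = DMSO and -100% = no enzyme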
Summary of the method: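 NLuc from S16 cell medium (1:55) plus test compounds, 15 min, room temperature. Luminescence after Nano-Glo (1:100) addition, 5 min.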

[6] = Primary redox qHTS assay for identification of artifact compounds. (AID 1845223)
Summary of the method: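 Amplex Red (25 uM) and HRP (250 mU/mL) in HBSS, with compounds for 15 min, then 250 uM DTT for 30 min, room temperature, dark. Fluorescence 525/598 nm read; normalized to DMSO and 10 uM DA3003; Hill fit.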

[7] = HepG2 viability counterscreen (readout 2: ATP content) against the NCATS DSHEA and TCM libraries (AID 1794840); further: 0% is about no effect
Summary of the method: (§1)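 Same wells read twice: first fluorescence from cleaved GF-AFC substrate (25 uM final, 30 min, 37C) for live-cell protease, then CellTiter-Glo luminescence after 30 min at room temperature for ATP. HepG2 cells were exposed ~24 h to substances.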

[8] = HepG2 viability counterscreen (readout 1: protease activity) against the NCATS DSHEA and TCM libraries (AID 1794841);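 further: cells exposed to compounds for about 24 h before the protease read; 0% is about no effect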
Summary of the method: as §1

[9] = Quantitative High-Throughput drug screen in 47 multiple myeloma cell lines against the NCATS MIPE library collection: Delta47_JCRB cell viability assay (AID 1918925; further: nearly all actives have a fitted effect of over 45% in size; further: potency means the concentration at half of the fitted maximal effect)
Summary of the method: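 Relative luminescence from CellTiter-Glo served as the viability signal, referenced to DMSO-treated (100%) and cell-free medium (0%) controls. Treatment lasted 48 hours at 37C with 500 cells per well.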

[10] = Quantitative High-Throughput drug screen in 47 multiple myeloma cell lines against the NCATS MIPE library collection: FR4_PLB cell viability assay (AID 1918924; further: nearly all actives have a fitted effect of over 35% in size; further: potency means the concentration at half of the fitted maximal effect)
Summary of the method: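 Luminescent ATP measurement with CellTiter-Glo gives viability, scaled between DMSO-only wells (100%) and media-only wells (0%). Cells, 500 per well, faced library compounds for 48 hours at 37C.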

Chain of Glutathione peroxidase 1 (Homo sapiens) (P07203 whole entry, looked up): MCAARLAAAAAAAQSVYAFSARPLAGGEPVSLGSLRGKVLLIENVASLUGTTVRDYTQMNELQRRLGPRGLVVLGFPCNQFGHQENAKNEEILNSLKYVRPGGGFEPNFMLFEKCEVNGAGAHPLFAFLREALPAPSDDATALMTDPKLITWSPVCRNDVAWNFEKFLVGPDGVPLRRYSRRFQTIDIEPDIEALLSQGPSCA
Chain of Phospholipid hydroperoxide glutathione peroxidase GPX4 (Homo sapiens) (P36969 whole entry, looked up): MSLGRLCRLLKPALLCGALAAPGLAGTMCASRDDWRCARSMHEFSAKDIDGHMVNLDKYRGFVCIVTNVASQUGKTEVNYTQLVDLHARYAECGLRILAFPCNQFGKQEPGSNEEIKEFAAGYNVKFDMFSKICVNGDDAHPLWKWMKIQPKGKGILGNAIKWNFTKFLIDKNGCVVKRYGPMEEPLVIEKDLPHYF

Nc1ccc(-c2ccc3ncc4ccc(=O)n(-c5cccc(C(F)(F)F)c5)c4c3c2)cn1
inactive: Potency [1] | Potency [2] | Potency [3] | Potency [4] | Potency [5] | outcome [6]

CC(C)(CO)[C@@H](O)C(=O)NCCC(=O)O
inactive: outcome [7] | outcome [8] | Potency [1] | Potency [2]

CN1N=C(N)c2cn([C@@H]3O[C@H](COP(=O)(O)O)[C@@H](O)[C@@H]3O)c3ncnc1c23
inactive: Potency [1]

NC1(C(=O)N[C@@H](CCO)c2ccc(Cl)cc2)CCN(c2ncnc3[nH]ccc23)CC1
active: Potency [9] 83.3 nM
inactive: Potency [1] | Potency [2] | Potency [3] | Potency [4] | Potency [5] | outcome [6]

CC[C@H](CC#N)OC(=O)N[C@@H](C)c1cccc(NC(=O)Nc2ccc(-c3cnco3)c(OC)c2)c1
active: Potency [10] 1480 nM
inactive: Potency [1] | Potency [2] | Potency [3] | Potency [4] | Potency [5] | outcome [6]

Cc1ccc(C(=O)N(CCCN)[C@@H](c2nc3cc(Cl)ccc3c(=O)n2Cc2ccccc2)C(C)C)cc1
inactive: Potency [1] | Potency [2]

O=C(O)CCNc1cc(N2CCc3ccccc3CC2)nc(-c2ccccn2)n1
inactive: Potency [1] | Potency [2] | Potency [3] | Potency [4] | Potency [5] | outcome [6] | Potency [10] | Potency [9]

C[C@H](CCC(=O)O)[C@H]1CC[C@H]2[C@H]3[C@@H](CC[C@]12C)[C@@]1(C)CC[C@@H](O)C[C@H]1C[C@@H]3O
inactive: Potency [1]

CNC(=O)c1cc(Oc2ccc(NC(=O)Nc3ccc(Cl)c(C(F)(F)F)c3)c(F)c2)ccn1
inactive: Potency [1] | Potency [2] | Potency [3] | Potency [4] | Potency [5] | outcome [6]
active: Potency [10] 23500 nM

NC(=O)c1ccc(N(C(N)=O)c2c(F)cccc2F)nc1-c1ccc(F)cc1F
inactive: Potency [1] | Potency [2] | Potency [3] | Potency [4] | Potency [5] | outcome [6] | Potency [10]
active: Potency [9] 5900 nM

O=C(CC12CC3CC(CC(C3)C1)C2)Nc1cccc2nc(NCCNCCO)ccc12
inactive: Potency [1] | Potency [2] | Potency [4] | Potency [5]
active: Potency [9] 2640 nM

O=C(CO)N1CCC(c2[nH]nc(-c3ccc(Cl)cc3)c2-c2ccncn2)CC1
inactive: Potency [1] | Potency [2] | Potency [4] | Potency [5] | outcome [6] | Potency [10] | Potency [9]

CN[C@@H](C)[C@H]1[C@H](O)C[C@@]2(C)[C@@H]3CC[C@H]4C(C)(C)[C@@H](NC)CC[C@@]45C[C@@]35CC[C@]12C
inactive: outcome [1] inactive [at 9.52 µM] | activity change, negative = inhibition [2] -4.33% [at 9.73 µM] | activity change, negative = thiol reactive [4] 7.61% [at 11.5 µM] | activity, negative = inhibition [5] 3.6% [at 11.6 µM] | redox activity (% of DA3003) [6] -0.744% [at 11.5 µM] | Potency [9]
